Source: PubChem BioAssay (NCATS)
Records with an inconclusive call do not appear. Active and inactive are the calls of the source. The call rests on the fitted dose curve; in most records, active means well fitted curve in the direction sought with a large enough effect; inconclusive means small, poorly fitted or top-dose-only effect, or another doubt; inactive means no such curve, though single readings can be large; an effect the other way counts as inactive or inconclusive.

Key:
[1] = Cellular Toxicity (caspase-3) BJ (AID 658); conditions: Potency: caspase-3 activation;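 further: 0% = DMSO basal and 100% = 10 µM staurosporine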
In short: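 BJ human foreskin fibroblasts, 1000 cells/well, treated 16 hours at 37 °C in complete medium; caspase 3/7 activity by Caspase-Glo luminescence after 1 hr at room temperature. Normalized to DMSO and 10 uM staurosporine; AC50 from Hill fits.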

[2] = Cellular Toxicity (caspase-3) MRC-5 (AID 659);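 further: 0% = DMSO basal and 100% = 10 µM staurosporine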
In short: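 MRC-5 human normal lung fibroblasts, 1500 cells/well, treated 16 h at 37 °C in complete medium. Caspase 3/7 measured by Caspase-Glo luminescence after 1 h at room temperature. Normalized to DMSO and 10 uM staurosporine; AC50 from Hill fit.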

[3] = Cellular Toxicity (caspase-3) Mesangial (AID 660);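 further: combined caspase 3 and 7 activity read by Caspase-Glo luminescence; cells exposed to compound for 16 h before the caspase read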
In short: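 Human renal glomerular mesangial cells, 1000/well, 5 h at 37 C before 16 h compound treatment. Caspase-Glo 3/7 luminescence after 20 min; normalized to DMSO and 100 uM tamoxifen, AC50 from Hill fit.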

[4] = Cellular Toxicity (caspase-3) SK-N-SH (AID 661);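 further: 0% = DMSO basal and 100% = 10 µM staurosporine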
In short: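 Human SK-N-SH neuroblastoma cells, 1500/well, were exposed to compounds for 16 hours at 37 °C. Caspase-Glo 3/7 luminescence was normalized to DMSO (basal) and 10 uM staurosporine (100%), and AC50 came from a Hill fit.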

[5] = Cellular Toxicity (caspase-3) Hek293 (AID 664); conditions: HEK293 caspase-3 activation, DMSO = 0%, 100 µM tamoxifen = 100%; at 92.2 µM (top of the series);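 further: cells exposed to compound for 16 h at 37 °C before readout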
In short: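 HEK293 cells in complete medium treated 16 h at 37 °C, then Caspase-Glo 3/7 luminescence read after 20 min at room temperature. Normalized to DMSO and 100 uM tamoxifen; AC50 from Hill fit of concentration-response.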

[6] = Cellular Toxicity (caspase-3) N2a (AID 665);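 further: compound exposure lasted 16 h at 37 °C before readout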
In short: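 Mouse N2a neuroblastoma cells, 1500 per well, treated 16 h at 37 °C in complete medium; caspase-3/7 activity by Caspase-Glo luminescence after 1 h. Normalized to DMSO and 10 uM staurosporine; AC50 from Hill fits.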

[7] = Cellular Toxicity (caspase-3) NIH 3T3 (AID 666);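 further: caspase signal read after 16 h compound exposure; 0% = DMSO basal and 100% = 100 µM tamoxifen stimulation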
In short: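 Mouse NIH 3T3 fibroblasts (1000/well) treated 16 h at 37 C; caspase-3/7 activity measured by Caspase-Glo 3/7 luminescence after 20 min. Normalized to DMSO and 100 uM tamoxifen; AC50 from Hill fits.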

[8] = Cellular Toxicity (caspase-3) Renal Proximal Tubule (AID 667); conditions: Potency: caspase-3 activation;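 further: cells exposed to compound for 16 hours at 37 °C before detection; 0% = DMSO basal and 100% = 10 µM staurosporine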
In short: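 AC50 derived by standard Hill fit of concentration-response data, normalized between DMSO basal and 10 uM staurosporine as 100% stimulation. Cells: primary rat kidney proximal tubule, 16 h treatment at 37 °C.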

[9] = molecular target: Cytochrome P450 2C9 (Homo sapiens) (UniProt P11712); experiment: qHTS Assay for Inhibitors and Substrates of Cytochrome P450 2C9 (AID 883); further: on the % scale 0 is the no-effect control and ±100 the full control effect; nearly all actives have a fitted effect of over 60% in size
Chain of Cytochrome P450 2C9 (Homo sapiens) (P11712 whole entry, looked up): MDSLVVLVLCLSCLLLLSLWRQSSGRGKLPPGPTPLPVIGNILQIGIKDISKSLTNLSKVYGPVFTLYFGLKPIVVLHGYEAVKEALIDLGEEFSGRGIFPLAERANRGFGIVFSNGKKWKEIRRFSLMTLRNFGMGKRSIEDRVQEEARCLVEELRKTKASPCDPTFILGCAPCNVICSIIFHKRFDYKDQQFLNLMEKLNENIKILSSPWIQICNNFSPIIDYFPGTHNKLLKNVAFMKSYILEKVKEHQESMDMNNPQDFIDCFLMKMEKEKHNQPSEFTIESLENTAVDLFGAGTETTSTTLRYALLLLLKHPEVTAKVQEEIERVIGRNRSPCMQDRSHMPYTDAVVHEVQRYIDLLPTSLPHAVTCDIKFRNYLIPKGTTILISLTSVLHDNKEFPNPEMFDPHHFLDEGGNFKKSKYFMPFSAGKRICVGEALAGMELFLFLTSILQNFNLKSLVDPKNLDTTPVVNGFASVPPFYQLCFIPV
In short: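 Human CYP2C9 (10nM) with Luciferin-H at 100uM (its KM) in 25mM KPO4; compound preincubated 10 min at 37C, then NADPH regeneration for 60 min at 37C. Luciferin read by luminescence after detection reagent; normalized to 57uM sulphaphenazole as full inhibition.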

[10] = molecular target: Cytochrome P450 3A4 (Homo sapiens) (UniProt P08684); experiment: qHTS Assay for Activators of Cytochrome P450 3A4 (AID 885); further: nearly all actives have a fitted effect of over 65% in size
Chain of Cytochrome P450 3A4 (Homo sapiens) (P08684 whole entry, looked up): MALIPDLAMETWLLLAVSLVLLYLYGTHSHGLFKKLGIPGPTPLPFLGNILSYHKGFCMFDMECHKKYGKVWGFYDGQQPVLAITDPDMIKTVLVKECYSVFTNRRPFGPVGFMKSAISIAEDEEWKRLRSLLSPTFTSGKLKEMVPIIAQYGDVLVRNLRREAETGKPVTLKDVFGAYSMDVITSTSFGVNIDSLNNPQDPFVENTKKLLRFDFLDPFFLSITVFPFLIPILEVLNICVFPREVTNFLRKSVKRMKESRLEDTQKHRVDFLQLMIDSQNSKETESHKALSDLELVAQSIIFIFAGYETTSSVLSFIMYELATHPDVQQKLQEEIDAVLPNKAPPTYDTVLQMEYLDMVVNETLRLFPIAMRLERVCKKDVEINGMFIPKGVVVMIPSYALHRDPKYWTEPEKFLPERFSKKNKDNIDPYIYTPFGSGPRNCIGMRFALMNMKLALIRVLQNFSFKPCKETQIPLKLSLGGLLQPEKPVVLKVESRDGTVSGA
In short: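 Signal was normalized against complete inhibition by 57 uM ketoconazole. The reaction used 20nM CYP3A4 with 25uM Luciferin-PPXE, 10-min compound preincubation and a 60-min NADPH-supported step at RT.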

[11] = molecular target: Cytochrome P450 2D6 (Homo sapiens) (UniProt P10635); experiment: qHTS Assay for Inhibitors and Substrates of Cytochrome P450 2D6 (AID 891);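 further: luciferin methyl ether substrate demethylated by CYP2D6 with NADPH regeneration; on the % scale 0 is the no-effect control and ±100 the full control effect; nearly all actives have a fitted effect of over 60% in size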
Chain of Cytochrome P450 2D6 (Homo sapiens) (P10635 whole entry, looked up): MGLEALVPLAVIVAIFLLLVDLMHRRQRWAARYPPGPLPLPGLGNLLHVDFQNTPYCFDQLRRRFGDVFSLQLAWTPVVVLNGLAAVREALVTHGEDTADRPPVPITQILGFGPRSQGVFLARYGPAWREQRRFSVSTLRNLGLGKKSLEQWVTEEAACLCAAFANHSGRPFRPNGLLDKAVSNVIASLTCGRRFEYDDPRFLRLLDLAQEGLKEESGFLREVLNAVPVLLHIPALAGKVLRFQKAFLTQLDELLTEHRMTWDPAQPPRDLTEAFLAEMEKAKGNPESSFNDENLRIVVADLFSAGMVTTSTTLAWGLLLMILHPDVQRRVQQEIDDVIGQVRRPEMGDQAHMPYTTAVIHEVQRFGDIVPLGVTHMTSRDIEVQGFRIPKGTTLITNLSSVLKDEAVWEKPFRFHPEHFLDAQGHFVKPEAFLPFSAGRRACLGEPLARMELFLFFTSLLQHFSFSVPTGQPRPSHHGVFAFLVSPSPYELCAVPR
In short: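 Human CYP2D6 (5 nM) with 30 uM Luciferin-ME EGE (at Km) in 100 mM KPO4, compound preincubated 10 min, then NADPH regeneration system for 60 min at room temperature. Luciferin read by luminescence; normalized to 1.43 uM quinidine.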

[12] = molecular target: Cytochrome P450 2C19 (Homo sapiens) (UniProt P33261); experiment: qHTS Assay for Inhibitors and Substrates of Cytochrome P450 2C19 (AID 899); further: on the % scale 0 is the no-effect control and ±100 the full control effect; nearly all actives have a fitted effect of over 60% in size
Chain of Cytochrome P450 2C19 (Homo sapiens) (P33261 whole entry, looked up): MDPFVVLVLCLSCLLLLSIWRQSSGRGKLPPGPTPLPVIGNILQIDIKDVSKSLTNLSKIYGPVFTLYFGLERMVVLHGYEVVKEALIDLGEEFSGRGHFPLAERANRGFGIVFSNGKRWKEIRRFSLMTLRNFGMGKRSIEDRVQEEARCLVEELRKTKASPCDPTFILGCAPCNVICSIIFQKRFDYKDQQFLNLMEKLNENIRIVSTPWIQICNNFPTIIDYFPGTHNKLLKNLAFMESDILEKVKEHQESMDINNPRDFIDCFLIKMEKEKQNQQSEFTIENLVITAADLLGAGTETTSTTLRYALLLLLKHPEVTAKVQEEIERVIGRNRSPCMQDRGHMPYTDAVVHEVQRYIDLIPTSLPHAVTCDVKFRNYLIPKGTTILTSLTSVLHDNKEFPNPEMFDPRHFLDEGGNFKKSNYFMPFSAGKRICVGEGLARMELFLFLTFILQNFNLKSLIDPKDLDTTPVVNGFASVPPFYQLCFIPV
In short: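 5 nM human CYP2C19 with 10uM Luciferin-H EGE (at KM) in 50mM KPO4, compound preincubated 10 min at 37C, then NADPH regeneration for 60 min at 37C. Luciferin read by luminescence after detection reagent; normalized to 57uM ketoconazole as full inhibition.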

[13] = Cell Viability - LYMP2-001 (AID 921);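 further: 0% = DMSO only and full inhibition = tetraoctylammonium bromide control wells; nearly all actives have a fitted effect of over 70% in size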
In short: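 Steps: seed 2500 lymphoblastoid cells/well; 5 hr, 37 C; add compound; 24 hr, 37 C; CellTiter-Glo reagent, 30 min room temperature; read luminescence. Concentration-response modeled by Hill equation for AC50.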

[14] = MultiTox-Fluor Cytotoxicity Assay - LYMP1-001 - Dead Cells (AID 946)
In short: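 Cytotoxicity as increased dead-cell protease fluorescence (bis-AAF-R110, 485/520 nm), read 60 min after MultiTox-Fluor reagent. Human lymphoblastoid line exposed 16 h; Hill-fitted AC50, with DMSO as 0% and 15 uM tetraoctylammonium bromide as 100%.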

[15] = MultiTox-Fluor Cytotoxicity Assay - LYMP1-001 - Live Cells (AID 947);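 further: 0% = DMSO only and full inhibition = tetraoctylammonium bromide control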
[16] = Cell Viability - LYMP1-002 - Assay at 16 hr (AID 948);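 further: 0% = DMSO alone and full effect = 92 µM tetraoctylammonium bromide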
In short: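 Seed 2500 LYMP1-002 cells per well in complete medium and hold 5 hr at 37 C. Add compound across a concentration series and incubate 16 hr at 37 C. Add CellTiter-Glo, wait 30 min at room temperature, read luminescence.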

[17] = MultiTox-Fluor Cytotoxicity Assay - LYMP1-002 - Live Cells (AID 955); further: on the % scale 0 is the no-effect control and ±100 the full control effect
In short: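 Human lymphoblastoid LYMP1-002 cells, 2500/well, treated 16 h at 37 C in complete medium. Live-cell protease activity via GF-AFC fluorescence (Ex/Em 405/510) after 60 min reagent incubation; AC50 from Hill fits.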

[18] = MultiTox-Fluor Cytotoxicity Assay - LYMP1-003 - Dead Cells (AID 961); further: nearly all actives have a fitted effect of over 70% in size
In short: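 Dead-cell protease release, detected as bis-AAF-R110 fluorescence at 485/520 nm, was measured in LYMP1-003 cells after 16 h compound treatment at 37 C. AC50 values came from Hill-modeled qHTS curves normalized to DMSO (0%) and 15 uM tetraoctylammonium bromide (100%).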

[19] = MultiTox-Fluor Cytotoxicity Assay - LYMP1-003 - Live Cells (AID 962);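 further: 0% = DMSO only and full loss = 92 µM tetraoctylammonium bromide; cytotoxic hits lower the live-cell protease signal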
In short: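 LYMP1-003 lymphoblastoid cells, 2500/well in complete medium, treated 16 h at 37 C; live-cell protease cleavage of GF-AFC read by fluorescence (Ex/Em 405/510) after 60 min reagent; AC50 from Hill fits of concentration-response.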

[20] = Cell Viability - LYMP1-003 - Assay at 24 hr (AID 963);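 further: plate controls were DMSO only for no effect and tetraoctylammonium bromide positive control for full effect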
In short: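 Human lymphoblastoid LYMP1-003 cells, 2500/well, treated 24 h at 37 C in complete medium. Viability read as intracellular ATP by CellTiter-Glo luminescence after 30 min at room temperature; AC50 from Hill-equation fits of qHTS concentration-response.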

[21] = Cell Viability - LYMP1-003 - Assay at 40 hr (AID 964); further: on the % scale 0 is the no-effect control and ±100 the full control effect; nearly all actives have a fitted effect of over 60% in size
In short: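 LYMP1-003 human lymphoblastoid cells, 2500/well, preincubated 5 h at 37 C, then treated with compound for 40 h at 37 C. Intracellular ATP read by CellTiter-Glo luminescence after 30 min at room temperature; AC50 from Hill-equation fits.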

[22] = Cell Viability - LYMP2-003 (AID 965);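 further: cells exposed to compounds for 24 h before reading; 0% = DMSO only and full effect = 92 µM tetraoctylammonium bromide; nearly all actives have a fitted effect of over 50% in size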
In short: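 Seed 2500 lymphoblastoid cells/well; incubate 5 hr, 37 C; add compounds; incubate 24 hr, 37 C; add CellTiter-Glo, 30 min RT; read luminescence. AC50 from Hill fit.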

[23] = Cell Viability - LYMP2-004 (AID 966);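 further: plate controls were DMSO only for no effect and tetraoctylammonium bromide control for full effect; nearly all actives have a fitted effect of over 65% in size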
In short: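 Lymphoblastoid LYMP2-004 cells, 2500 per well, were preincubated for 5 hr and then treated with compound for 24 h at 37 C in complete medium. Viability was read as cellular ATP by CellTiter-Glo luminescence, and AC50 values were taken from Hill fits to concentration-response data.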

[24] = Cell Viability - LYMP2-005 (AID 967);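 further: plate controls were DMSO only for no effect and 92 µM tetraoctylammonium bromide control for full effect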
In short: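 Acute cytotoxicity is scored as a concentration-dependent drop in intracellular ATP in human lymphoblastoid LYMP2-005 cells after 24 h compound treatment. ATP is quantified by luciferase luminescence, and AC50 is derived by Hill-equation modelling.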

[25] = Cell Viability - LYMP2-013 (AID 970);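 further: 0% = DMSO only and full inhibition = tetraoctylammonium bromide control; nearly all actives have a fitted effect of over 55% in size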
In short: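 Human lymphoblastoid LYMP2-013 cells, 2500/well, treated 24 h at 37 C in complete medium; viability as intracellular ATP by CellTiter-Glo luminescence after 30 min. AC50 from Hill fits of qHTS concentration-response.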

CC(CCC(=O)O)(c1ccc(O)cc1)c1ccc(O)cc1
inactive: Potency [1] | outcome [2] | outcome [3] | outcome [4] | caspase-3 activation [5] 1.18% | outcome [6] | outcome [7] | Potency [8] | Potency [9] | Potency [10] | Potency [11] | Potency [12] | Potency [13] | Potency [14] | Potency [15] | Potency [16] | outcome [17] | Potency [18] | Potency [19] | Potency [20] | Potency [21] | Potency [22] | Potency [23] | Potency [24] | Potency [25]
